This is an account of results in PubChem BioAssay (Tox21).

The nature of experiment [1]: qHTS assay to identify small molecule antagonists of the thyroid receptor (TR) signaling pathway - cell viability counter screen (AID 743064). Also: nearly all actives have a fitted effect of over 50% in size. Also: potency is read from the fitted curve at half-maximal effect. The essentials:
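Rat GH3 pituitary tumor cells stably expressing two TR response elements driving luciferase were plated, rested 4 h, then dosed with library compounds and T3 (1 nM final). After 23.5 h at 37 °C, CellTiter-Fluor was added for 30 min and fluorescence recorded.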

The subject of experiment [2] is thyroid hormone receptor (rat, GH3 cells). Kind of experiment: qHTS assay to identify small molecule agonists of the thyroid receptor (TR) signaling pathway (AID 743066; calls by dose curve). Background: In qHTS, concentration-response curves come from the screen itself.
Experiment [3] addresses Estrogen receptor (Homo sapiens) (UniProt P03372). In words: qHTS assay to identify small molecule antagonists of the estrogen receptor alpha (ER-alpha) signaling pathway (AID 743069; active = well fitted curve in the direction sought with a large enough effect in the signal ratio in the repeat runs, not every such curve was filed as active; the % refers to the signal ratio). The essentials: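 HEK293 cells stably carrying an ER-alpha-UAS-bla beta-lactamase reporter were pre-cultured overnight in 2% charcoal-stripped FBS medium. Test compounds in DMSO were added together with 17beta-estradiol for 18 hr at 37C. Read-out was fluorescence after 2 hr with LiveBLAzer B/G FRET substrate at room temperature.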

The nature of experiment [4]: qHTS assay to identify small molecule antagonists of the estrogen receptor alpha (ER-alpha) signaling pathway - cell viability counter screen (AID 743074; calls by dose curve; also: nearly all actives have a fitted effect of over 45% in size).
The target of experiment [5] is Estrogen receptor (Homo sapiens) (UniProt P03372). Kind of experiment: qHTS assay to identify small molecule agonists of the estrogen receptor alpha (ER-alpha) signaling pathway (AID 743075; calls by dose curve).
Chain of Estrogen receptor (Homo sapiens) (P03372 whole entry, looked up): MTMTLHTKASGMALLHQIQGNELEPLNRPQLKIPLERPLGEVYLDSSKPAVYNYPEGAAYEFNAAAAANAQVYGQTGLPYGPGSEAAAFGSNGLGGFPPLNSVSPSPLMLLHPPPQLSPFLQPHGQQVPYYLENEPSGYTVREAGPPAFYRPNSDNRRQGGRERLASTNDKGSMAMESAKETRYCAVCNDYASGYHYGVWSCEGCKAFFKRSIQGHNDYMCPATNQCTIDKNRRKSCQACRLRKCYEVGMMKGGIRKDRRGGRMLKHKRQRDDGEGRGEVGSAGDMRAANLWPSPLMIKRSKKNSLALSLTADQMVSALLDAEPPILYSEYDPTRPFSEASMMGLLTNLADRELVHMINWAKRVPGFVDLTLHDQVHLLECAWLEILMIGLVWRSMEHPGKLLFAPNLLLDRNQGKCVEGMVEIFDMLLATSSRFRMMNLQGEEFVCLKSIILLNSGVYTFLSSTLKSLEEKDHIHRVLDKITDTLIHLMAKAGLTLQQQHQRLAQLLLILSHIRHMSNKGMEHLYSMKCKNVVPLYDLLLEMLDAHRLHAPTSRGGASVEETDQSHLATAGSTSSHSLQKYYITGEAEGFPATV
The nature of experiment [6]: qHTS assay to identify small molecule antagonists of the estrogen receptor alpha (ER-alpha) signaling pathway using the BG1 cell line (AID 743080; calls by dose curve;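 also: BG1 cells stimulated with 17beta-estradiol alongside compound; series mostly up to about 70 µM; nearly all actives have a fitted effect of over 25% in size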). The essentials:
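Endogenous full-length ER-alpha in BG1-Luc-4E2 cells drives a stably integrated 4×ERE luciferase gene; compounds were tested against 17beta-estradiol over 21.5 h, with luminescence and multiplexed viability fluorescence recorded.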

A short description of experiment [7]: qHTS assay to identify small molecule antagonists of the estrogen receptor alpha (ER-alpha) signaling pathway using the BG1 cell line - cell viability counter screen (AID 743081).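 Also: compound given together with 17beta-estradiol as the ER stimulus; series mostly up to about 70 µM; nearly all actives have a fitted effect of over 45% in size.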
A further experiment concerns the target Aromatase (Homo sapiens) (UniProt P11511). In words: qHTS assay to identify aromatase inhibitors (AID 743083). Also: series mostly up to about 70 µM; nearly all actives have a fitted effect of over 55% in size.
Experiment [8] can be described thus: qHTS assay to identify aromatase inhibitors - cell viability counter screen (AID 743084).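 Also: cells stimulated with testosterone during compound exposure; nearly all actives have a fitted effect of over 55% in size.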
A short description of experiment [9]: qHTS assay to identify small molecule that activate the aryl hydrocarbon receptor (AhR) signaling pathway - cell viability counter screen (AID 743086).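 Also: HepG2 liver cells carrying the AhR DRE luciferase reporter; series mostly up to about 70 µM; nearly all actives have a fitted effect of over 45% in size.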 The essentials:
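HepG2-AhR-luc (HG2L7.5c1) cells, 4000/well, were preincubated 5 h at 37C, exposed to compound in qHTS format for 24 hr at 37C, then given CellTiter-Fluor for 30 min; viability was read as fluorescence in the reporter wells.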

The target in experiment [10] is Peroxisome proliferator-activated receptor gamma (Homo sapiens) (UniProt P37231). In words: qHTS assay to identify small molecule agonists of the peroxisome proliferator-activated receptor gamma (PPARg) signaling pathway (AID 743094; active = well fitted activation curve with a large enough effect in the signal ratio in the repeat runs, not every such curve was filed as active; the % refers to the signal ratio). In outline:
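GeneBLAzer PPARg UAS-bla HEK293H cells were plated, rested 5 h, then exposed to compounds for 17 h at 37C. Beta-lactamase activity was read by LiveBLAzer B/G FRET substrate fluorescence after 1 h at room temperature.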

Experiment [11] is described as follows: qHTS assay for small molecule agonists of the antioxidant response element (ARE) signaling pathway (AID 743202; active = well fitted activation curve with a large enough effect in the signal ratio in the repeat runs, not every such curve was filed as active; the % refers to the signal ratio). In outline: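 Read-out: LiveBLAzer B/G FRET substrate fluorescence after 2 h at room temperature, following 16 h compound treatment at 37 C of HepG2 cells carrying an ARE-driven beta-lactamase reporter.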
Experiment [12] in a line: qHTS assay for small molecule agonists of the antioxidant response element (ARE) signaling pathway - cell viability counter screen (AID 743203; calls by dose curve; also: nearly all actives have a fitted effect of over 55% in size). The essentials: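 ARE-bla HepG2 cells were plated, rested 5 h at 37C/5% CO2, then exposed to compounds in DMSO for 16 h. Viability was read as CellTiter-Glo luminescence after 30 min at room temperature, in the same wells as the ARE screen.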

Experiment [13] in a line: qHTS assay for small molecule activators of the heat shock response signaling pathway - cell viability counter screen (AID 743209). Also: nearly all actives have a fitted effect of over 50% in size. In outline:
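HSE-bla HeLa cells plated overnight, then exposed to Tox21 compounds (23 nL in DMSO) for 5 h at 37 C. After the bla reporter read, CellTiter-Glo was added in the same wells and luminescence read after 30 min at room temperature.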

Experiment [14] in a line: qHTS assay for small molecule activators of the heat shock response signaling pathway (AID 743210; active = well fitted activation curve with a large enough effect in the signal ratio in the repeat runs, with a control signal flat, not every such curve was filed as active; the % refers to the signal ratio; also: series mostly up to about 63 µM). The essentials:
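HSE-bla HeLa cells (beta-lactamase reporter under heat shock response elements) were exposed to compounds for 5 h at 37 C, then loaded with LiveBLAzer B/G FRET substrate for 2.5 h at room temperature before fluorescence reading.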

For experiment [15], the target named is Estrogen receptor (Homo sapiens) (UniProt P03372). Kind of experiment: qHTS assay to identify small molecule agonists of the estrogen receptor alpha (ER-alpha) signaling pathway using the BG1 cell line (AID 743079). Also: nearly all actives have a fitted effect of over 20% in size.
Experiment [16] deals with Aryl hydrocarbon receptor (Homo sapiens) (UniProt P35869). Kind of experiment: qHTS assay to identify small molecule that activate the aryl hydrocarbon receptor (AhR) signaling pathway (AID 743085).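 Also: HG2L7.5c1 human HepG2 liver cells with stably integrated DRE-driven firefly reporter; series mostly up to about 70 µM; nearly all actives have a fitted effect of over 15% in size.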 The essentials:
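Compounds were tested in HepG2 hepatocellular carcinoma cells harbouring a stably integrated luciferase gene under control of 20 DREs. Increased reporter signal after 24 h treatment at 37C was taken as AhR activation.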

A short description of experiment [17]: qHTS assay to identify small molecule antagonists of the peroxisome proliferator-activated receptor gamma (PPARg) signaling pathway - cell viability counter screen (AID 743194). Also: nearly all actives have a fitted effect of over 55% in size. The essentials:
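PPARg-UAS-bla HEK293H cells were plated, rested 5 h at 37 C, then treated with compounds plus rosiglitazone (50 nM final) for 17 h at 37 C; viability was then read by CellTiter-Glo luminescence after 30 min at room temperature.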

Experiment [18] deals with Peroxisome proliferator-activated receptor gamma (Homo sapiens) (UniProt P37231). Kind of experiment: qHTS assay to identify small molecule antagonists of the peroxisome proliferator-activated receptor gamma (PPARg) signaling pathway (AID 743191; calls by dose curve; also: series mostly up to about 63 µM; nearly all actives have a fitted effect of over 30% in size). The essentials: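 GeneBLAzer PPARg UAS-bla HEK293H cells carrying a UAS-driven beta-lactamase reporter were plated at 3000 cells/well, preincubated 5 h at 37C, then given compound for 17 h at 37C; LiveBLAzer B/G FRET substrate was read after 1 h at room temperature.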
Chain of Peroxisome proliferator-activated receptor gamma (Homo sapiens) (P37231 whole entry, looked up): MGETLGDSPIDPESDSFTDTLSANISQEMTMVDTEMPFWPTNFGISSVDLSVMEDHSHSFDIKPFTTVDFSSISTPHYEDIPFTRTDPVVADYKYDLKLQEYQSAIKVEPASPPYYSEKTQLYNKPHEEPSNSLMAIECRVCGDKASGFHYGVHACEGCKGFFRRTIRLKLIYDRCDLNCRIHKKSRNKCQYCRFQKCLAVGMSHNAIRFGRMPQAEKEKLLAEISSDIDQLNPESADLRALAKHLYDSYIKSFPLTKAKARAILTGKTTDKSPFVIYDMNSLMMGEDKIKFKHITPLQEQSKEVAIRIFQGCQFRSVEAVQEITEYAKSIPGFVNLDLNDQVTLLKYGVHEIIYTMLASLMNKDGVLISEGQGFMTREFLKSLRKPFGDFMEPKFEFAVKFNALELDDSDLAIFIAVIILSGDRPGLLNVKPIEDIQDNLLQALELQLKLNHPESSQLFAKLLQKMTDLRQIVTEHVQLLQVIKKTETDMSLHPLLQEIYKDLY

Results filed as inconclusive are left out. The source made the active and inactive calls. Unless noted, calls follow the shape of the dose curve; as a rule, active = well fitted curve in the direction sought with a large enough effect in the repeat runs; inconclusive = weak or mixed curves; inactive = no such curve, though single readings can be large; an effect the other way counts as inactive or inconclusive.

Chain of Aryl hydrocarbon receptor (Homo sapiens) (P35869 whole entry, looked up): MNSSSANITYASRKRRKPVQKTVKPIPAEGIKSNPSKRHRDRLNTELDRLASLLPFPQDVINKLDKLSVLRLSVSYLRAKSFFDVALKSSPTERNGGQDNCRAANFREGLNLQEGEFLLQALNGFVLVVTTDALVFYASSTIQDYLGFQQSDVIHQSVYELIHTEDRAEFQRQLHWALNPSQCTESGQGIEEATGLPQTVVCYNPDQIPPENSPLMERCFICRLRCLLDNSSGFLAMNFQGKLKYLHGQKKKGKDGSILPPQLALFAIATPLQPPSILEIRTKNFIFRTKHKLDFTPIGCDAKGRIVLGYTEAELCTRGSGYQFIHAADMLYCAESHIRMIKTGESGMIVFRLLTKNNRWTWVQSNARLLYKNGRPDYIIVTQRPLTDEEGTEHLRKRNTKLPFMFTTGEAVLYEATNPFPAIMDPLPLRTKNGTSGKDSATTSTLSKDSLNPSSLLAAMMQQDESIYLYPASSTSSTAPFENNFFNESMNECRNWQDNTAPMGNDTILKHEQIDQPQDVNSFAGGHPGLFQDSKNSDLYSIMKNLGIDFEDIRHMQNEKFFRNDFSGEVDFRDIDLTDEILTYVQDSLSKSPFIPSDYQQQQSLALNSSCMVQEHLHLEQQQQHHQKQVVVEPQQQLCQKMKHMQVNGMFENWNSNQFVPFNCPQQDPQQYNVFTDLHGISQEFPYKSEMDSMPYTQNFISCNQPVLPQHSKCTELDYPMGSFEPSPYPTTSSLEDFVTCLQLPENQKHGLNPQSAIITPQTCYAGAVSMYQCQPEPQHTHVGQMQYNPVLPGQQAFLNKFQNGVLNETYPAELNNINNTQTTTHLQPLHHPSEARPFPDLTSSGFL
Chain of Aromatase (Homo sapiens) (P11511 whole entry, looked up): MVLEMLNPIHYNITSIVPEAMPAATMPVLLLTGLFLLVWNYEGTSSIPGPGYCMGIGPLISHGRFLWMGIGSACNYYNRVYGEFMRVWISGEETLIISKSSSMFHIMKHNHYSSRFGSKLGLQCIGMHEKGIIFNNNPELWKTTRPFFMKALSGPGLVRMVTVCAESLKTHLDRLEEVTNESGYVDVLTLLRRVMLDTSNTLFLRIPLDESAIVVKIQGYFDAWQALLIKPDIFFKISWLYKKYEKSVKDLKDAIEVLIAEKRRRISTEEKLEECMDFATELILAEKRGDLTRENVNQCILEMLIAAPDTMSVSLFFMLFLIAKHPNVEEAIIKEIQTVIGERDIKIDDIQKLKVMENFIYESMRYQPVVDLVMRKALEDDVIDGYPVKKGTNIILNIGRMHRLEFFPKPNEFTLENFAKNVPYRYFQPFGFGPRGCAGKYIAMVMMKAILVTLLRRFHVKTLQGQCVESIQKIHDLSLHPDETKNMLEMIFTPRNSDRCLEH

Regarding `CC1=CC(=O)/C(=C(/C)O)C(=O)O1`, the Potency entry in experiment [1], in [2], in experiment [3], in experiment [5], in experiment [6] and in [7] was “inactive” each time. In addition, the Potency result (with Aromatase (Homo sapiens); in experiment [8]; in [9]; in [10]; in experiment [11]; in experiment [12]) was “inactive” throughout. Besides, in experiment [13], the Potency entry is “inactive”. Further, the compound was classed as inactive in experiment [4] and in [14].

Consider `CCCCCOC(=O)COc1cc(N2C(=O)C3=C(CCCC3)C2=O)c(F)cc1Cl`, for which the Potency entry in [1], in experiment [2], in [3], in experiment [5], in experiment [15] and in experiment [6] was “inactive” each time. Further, the Potency result (in experiment [7]; with Aromatase (Homo sapiens); in [8]; in experiment [16]; in [9]; in [10]) was “inactive” each time. Also, the Potency result in experiment [17], in [12] and in experiment [13] was “inactive” throughout. The call in experiment [4] and in experiment [14] was inactive.

Take `Cc1ccc(C(C)c2ccc(C)c(C)c2)cc1C`: the Potency entry in experiment [1], in experiment [2], in experiment [3], in experiment [5], in experiment [15] and in [6] was “inactive” throughout. The Potency result (in [7]; in the experiment with Aromatase (Homo sapiens); in [8]; in [16]; in experiment [9]; in experiment [10]) was “inactive” each time. The Potency result in experiment [18], in experiment [17] and in [12] was “inactive” in each case. Besides, the compound was classed as inactive in experiment [4] and in experiment [14].

Consider `CC(=O)Nc1ccc(/C=N/NC(N)=S)cc1`, for which the Potency result (in [1]; in [2]; in [7]; in the experiment with Aromatase (Homo sapiens); in experiment [8]; in experiment [16]) was “inactive” throughout. Also, the Potency entry in experiment [9], in [10], in [11], in experiment [12] and in experiment [13] was “inactive” each time. Further, the result in experiment [4] and in experiment [14] was inactive.

On to `NC(N)=N/N=C/c1c(Cl)cccc1Cl`, for which the Potency in experiment [1] was 23.7 µM (active). For the same compound, the Potency result (in [2]; in experiment [5]; in experiment [15]; in experiment [6]; with Aromatase (Homo sapiens); in experiment [16]) was “inactive” throughout. Moreover, the Potency result in experiment [9], in experiment [10], in [18], in experiment [17], in experiment [12] and in experiment [13] was “inactive” each time. In addition, the result in experiment [4] and in experiment [14] was inactive.

For the compound `CN(c1nccc(=O)[nH]1)C1CCN(c2nc3ccccc3n2Cc2ccc(F)cc2)CC1`, the Potency entry (in [1]; in experiment [2]; in experiment [5]; in experiment [6]; in [7]; in the experiment with Aromatase (Homo sapiens)) was “inactive” in each case. For the same compound, the Potency result in experiment [8], in experiment [16], in experiment [9], in experiment [10], in experiment [17] and in [12] was “inactive” in each case. In [13], the Potency result was “inactive”. Also, the result in experiment [4] and in experiment [14] was inactive.

For `CCOC(=O)C1=NN(c2ccccc2)C(=O)C1`, the Potency result in [1], in [2], in experiment [5], in experiment [15], in experiment [6] and in [7] was “inactive” each time. Also, the Potency entry (with Aromatase (Homo sapiens); in experiment [8]; in experiment [16]; in experiment [9]; in experiment [18]; in [17]) was “inactive” in each case. Further, the Potency result in [11] and in [13] was “inactive” in each case. Besides, the compound was classed as inactive in [4] and in experiment [14].

In the case of `CCCCOc1cc(C(=O)OCCN(CC)CC)ccc1N`, the Potency result in [1], in experiment [2], in [3], in experiment [5], in experiment [15] and in experiment [6] was “inactive” throughout. In addition, the Potency entry (in [7]; with Aromatase (Homo sapiens); in experiment [8]; in experiment [9]; in experiment [10]; in experiment [18]) was “inactive” in each case. For the same compound, the Potency result in experiment [17] and in experiment [12] was “inactive” each time. The outcome in experiment [4] and in experiment [14] was inactive.

As for `SC1CCCC1`, the Potency entry in experiment [1], in experiment [2], in experiment [3], in experiment [5], in experiment [6] and in experiment [7] was “inactive” in each case. Besides, the Potency entry (in the experiment with Aromatase (Homo sapiens); in experiment [8]; in [16]; in experiment [9]; in experiment [10]; in experiment [18]) was “inactive” each time. In addition, the Potency result in experiment [17], in [11], in [12] and in experiment [13] was “inactive” each time. In addition, the compound was classed as inactive in experiment [4] and in [14].
